# Article PMC7862700, “An all-to-all approach to the identification of sequence-specific readers for epigenetic DNA modifications on cytosine”
# Experiments:
# Assay in all cases: DAPPL (digital affinity profiling via proximity ligation, sequencing); 10 mM Tris-HCl pH 7.5, 50 mM NaCl, 1 mM DTT, 4% glycerol, room temperature, 30 min; GST-TFs on glutathione beads, 16-mer random dsDNA library, 0.1% formaldehyde crosslink after washing; high values mean tight binding
# [1] = target: T1, FLI1 (Homo sapiens, UniProt Q01543 1-452); details: protein: recombinant; tags: N-terminal GST; dsDNA, one strand shown
# T1 sequence: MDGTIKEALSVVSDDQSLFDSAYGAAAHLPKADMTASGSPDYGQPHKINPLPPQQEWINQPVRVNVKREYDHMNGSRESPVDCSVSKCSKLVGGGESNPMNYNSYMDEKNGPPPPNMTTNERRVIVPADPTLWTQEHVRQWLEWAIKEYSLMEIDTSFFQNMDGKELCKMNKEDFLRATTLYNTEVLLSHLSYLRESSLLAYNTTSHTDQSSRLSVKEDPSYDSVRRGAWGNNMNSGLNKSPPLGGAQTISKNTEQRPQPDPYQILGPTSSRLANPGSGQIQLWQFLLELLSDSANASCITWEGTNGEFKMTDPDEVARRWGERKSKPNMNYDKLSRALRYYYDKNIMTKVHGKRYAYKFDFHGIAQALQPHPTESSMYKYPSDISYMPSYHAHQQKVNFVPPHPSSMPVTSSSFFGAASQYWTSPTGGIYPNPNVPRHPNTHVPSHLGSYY
# Method in brief: (§1)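 GST fusions of human transcription factors were expressed in yeast and captured with glutathione beads. Once given DNA barcodes and pooled alongside a tag-only sample, they were incubated for 30 min at room temperature with 200 nmole of a random double-stranded 16-mer DNA library in Tris/NaCl/DTT/glycerol buffer, then washed, crosslinked (0.1% formaldehyde), proximity-ligated, PCR-amplified and sequenced on an Illumina NextSeq500. The binding signal of each hexamer is its read frequency for a factor divided by its frequency for the tag-only sample.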
# [2] = target: T2, ELK1 (Homo sapiens, UniProt P19419 1-428); details: protein: recombinant; tags: N-terminal GST; dsDNA, one strand shown
# T2 sequence: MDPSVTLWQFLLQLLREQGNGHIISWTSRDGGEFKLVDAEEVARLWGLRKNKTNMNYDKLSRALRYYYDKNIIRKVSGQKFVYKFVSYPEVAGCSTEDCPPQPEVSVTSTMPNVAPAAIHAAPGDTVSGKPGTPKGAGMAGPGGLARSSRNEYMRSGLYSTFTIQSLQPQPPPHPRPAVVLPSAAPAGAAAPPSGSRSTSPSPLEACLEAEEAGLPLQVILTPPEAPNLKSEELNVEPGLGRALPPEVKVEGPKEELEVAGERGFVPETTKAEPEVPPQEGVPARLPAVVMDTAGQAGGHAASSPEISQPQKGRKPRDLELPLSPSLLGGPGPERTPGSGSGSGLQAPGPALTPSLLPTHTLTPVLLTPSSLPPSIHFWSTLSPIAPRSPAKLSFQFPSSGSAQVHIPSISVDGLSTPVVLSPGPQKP
# Method in brief: as §1
# [3] = target: T3, GABPA (Homo sapiens, UniProt Q06546 1-454); details: protein: recombinant; tags: N-terminal GST; dsDNA, one strand shown
# T3 sequence: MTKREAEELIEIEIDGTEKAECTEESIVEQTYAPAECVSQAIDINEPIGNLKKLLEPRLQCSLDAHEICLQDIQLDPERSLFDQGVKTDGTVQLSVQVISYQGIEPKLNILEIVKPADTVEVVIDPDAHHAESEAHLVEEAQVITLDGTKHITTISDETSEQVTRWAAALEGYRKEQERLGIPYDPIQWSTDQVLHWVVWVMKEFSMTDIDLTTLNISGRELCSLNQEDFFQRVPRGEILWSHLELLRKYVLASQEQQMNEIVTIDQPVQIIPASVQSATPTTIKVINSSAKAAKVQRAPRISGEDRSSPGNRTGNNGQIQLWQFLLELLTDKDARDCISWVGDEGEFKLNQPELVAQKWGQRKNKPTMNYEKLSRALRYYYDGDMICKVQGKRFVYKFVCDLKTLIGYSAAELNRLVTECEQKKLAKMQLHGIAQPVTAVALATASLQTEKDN
# Method in brief: as §1
# [4] = target: T4, ERG (Homo sapiens, UniProt P11308 1-479); details: protein: recombinant; tags: N-terminal GST; dsDNA, one strand shown
# T4 sequence: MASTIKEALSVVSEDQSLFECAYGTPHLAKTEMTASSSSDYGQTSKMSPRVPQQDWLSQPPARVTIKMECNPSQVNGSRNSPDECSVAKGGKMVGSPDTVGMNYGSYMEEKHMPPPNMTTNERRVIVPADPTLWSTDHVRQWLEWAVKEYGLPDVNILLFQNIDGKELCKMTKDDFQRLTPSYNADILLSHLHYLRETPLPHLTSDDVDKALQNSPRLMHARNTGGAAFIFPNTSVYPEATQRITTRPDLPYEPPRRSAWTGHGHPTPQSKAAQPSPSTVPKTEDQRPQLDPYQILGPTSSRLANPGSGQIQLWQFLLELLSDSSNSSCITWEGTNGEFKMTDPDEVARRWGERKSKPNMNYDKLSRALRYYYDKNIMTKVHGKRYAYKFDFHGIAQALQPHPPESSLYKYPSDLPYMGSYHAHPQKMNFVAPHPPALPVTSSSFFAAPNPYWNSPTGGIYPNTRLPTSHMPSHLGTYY
# Method in brief: as §1
# [5] = target: ELF1 (Homo sapiens, UniProt P32519 1-619); details: protein: recombinant; tags: N-terminal GST; dsDNA, one strand shown
# Chain of ELF1 (P32519 whole entry): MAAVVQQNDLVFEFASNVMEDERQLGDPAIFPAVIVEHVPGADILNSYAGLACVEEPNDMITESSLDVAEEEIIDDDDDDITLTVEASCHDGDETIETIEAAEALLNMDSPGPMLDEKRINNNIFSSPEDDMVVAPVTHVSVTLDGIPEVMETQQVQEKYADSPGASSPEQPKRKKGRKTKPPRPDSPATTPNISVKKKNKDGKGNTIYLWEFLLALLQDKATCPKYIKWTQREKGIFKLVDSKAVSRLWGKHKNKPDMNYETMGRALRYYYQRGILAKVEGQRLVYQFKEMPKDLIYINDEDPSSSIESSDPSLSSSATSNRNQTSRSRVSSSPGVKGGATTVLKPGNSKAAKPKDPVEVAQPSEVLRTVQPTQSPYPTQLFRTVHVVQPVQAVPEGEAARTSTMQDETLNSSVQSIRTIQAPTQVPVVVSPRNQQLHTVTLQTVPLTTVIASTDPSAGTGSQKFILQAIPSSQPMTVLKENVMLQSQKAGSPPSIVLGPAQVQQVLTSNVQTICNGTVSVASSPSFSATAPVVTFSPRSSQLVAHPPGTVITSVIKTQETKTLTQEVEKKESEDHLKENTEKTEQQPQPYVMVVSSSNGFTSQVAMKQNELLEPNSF
# Method in brief: as §1
# [6] = target: T5, EHF (Homo sapiens, UniProt Q9NZC4 1-300); details: protein: recombinant; tags: N-terminal GST; dsDNA, one strand shown
# T5 sequence: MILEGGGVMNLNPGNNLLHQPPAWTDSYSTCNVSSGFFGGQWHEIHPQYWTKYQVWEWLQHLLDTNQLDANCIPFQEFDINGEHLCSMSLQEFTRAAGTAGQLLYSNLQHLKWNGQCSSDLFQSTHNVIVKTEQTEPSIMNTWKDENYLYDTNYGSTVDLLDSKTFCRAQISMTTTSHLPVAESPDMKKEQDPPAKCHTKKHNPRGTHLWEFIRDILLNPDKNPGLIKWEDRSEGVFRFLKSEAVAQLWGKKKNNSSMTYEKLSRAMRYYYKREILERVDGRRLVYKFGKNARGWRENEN
# Method in brief: as §1
# [7] = target: SPI1 (Homo sapiens, UniProt P17947 1-270); details: protein: recombinant; tags: N-terminal GST; dsDNA, one strand shown
# Method in brief: as §1
# [8] = target: SPIB (Homo sapiens, UniProt Q01892 1-262); details: protein: recombinant; tags: N-terminal GST; dsDNA, one strand shown
# Chain of SPIB (Q01892 whole entry): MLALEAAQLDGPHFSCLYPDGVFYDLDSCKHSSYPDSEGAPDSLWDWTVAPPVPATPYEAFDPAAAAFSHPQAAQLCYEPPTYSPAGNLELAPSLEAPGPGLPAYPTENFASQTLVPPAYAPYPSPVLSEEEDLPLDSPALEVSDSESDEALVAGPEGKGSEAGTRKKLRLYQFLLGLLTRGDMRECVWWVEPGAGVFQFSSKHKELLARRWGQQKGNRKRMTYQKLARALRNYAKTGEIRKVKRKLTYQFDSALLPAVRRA
# Method in brief: as §1
# [9] = target: T6, ELK3 (Homo sapiens, UniProt P41970 1-407); details: protein: recombinant; tags: N-terminal GST; dsDNA, one strand shown
# T6 sequence: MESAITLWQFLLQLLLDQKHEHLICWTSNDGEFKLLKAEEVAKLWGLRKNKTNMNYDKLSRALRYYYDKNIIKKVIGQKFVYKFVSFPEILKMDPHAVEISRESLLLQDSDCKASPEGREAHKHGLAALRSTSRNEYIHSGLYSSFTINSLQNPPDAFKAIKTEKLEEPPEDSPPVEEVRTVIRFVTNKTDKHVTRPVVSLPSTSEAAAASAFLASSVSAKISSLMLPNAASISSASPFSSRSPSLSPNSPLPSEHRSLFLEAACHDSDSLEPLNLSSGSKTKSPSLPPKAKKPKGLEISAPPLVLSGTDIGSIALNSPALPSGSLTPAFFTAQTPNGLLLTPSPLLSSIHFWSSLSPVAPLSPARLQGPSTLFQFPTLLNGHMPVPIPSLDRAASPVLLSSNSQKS
# Method in brief: as §1
# [10] = target: T7, FEV (Homo sapiens, UniProt Q99581 1-238); details: protein: recombinant; tags: N-terminal GST; dsDNA, one strand shown
# T7 sequence: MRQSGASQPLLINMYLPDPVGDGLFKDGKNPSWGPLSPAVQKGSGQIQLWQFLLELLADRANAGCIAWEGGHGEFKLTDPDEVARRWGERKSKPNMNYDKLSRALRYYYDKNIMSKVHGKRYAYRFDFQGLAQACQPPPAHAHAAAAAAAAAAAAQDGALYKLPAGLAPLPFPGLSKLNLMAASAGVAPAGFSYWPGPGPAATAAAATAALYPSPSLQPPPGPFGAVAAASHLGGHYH
# Method in brief: as §1
# [11] = target: ETV5 (Homo sapiens, UniProt P41161 1-510); details: protein: recombinant; tags: N-terminal GST; dsDNA, one strand shown
# Chain of ETV5 (P41161 whole entry): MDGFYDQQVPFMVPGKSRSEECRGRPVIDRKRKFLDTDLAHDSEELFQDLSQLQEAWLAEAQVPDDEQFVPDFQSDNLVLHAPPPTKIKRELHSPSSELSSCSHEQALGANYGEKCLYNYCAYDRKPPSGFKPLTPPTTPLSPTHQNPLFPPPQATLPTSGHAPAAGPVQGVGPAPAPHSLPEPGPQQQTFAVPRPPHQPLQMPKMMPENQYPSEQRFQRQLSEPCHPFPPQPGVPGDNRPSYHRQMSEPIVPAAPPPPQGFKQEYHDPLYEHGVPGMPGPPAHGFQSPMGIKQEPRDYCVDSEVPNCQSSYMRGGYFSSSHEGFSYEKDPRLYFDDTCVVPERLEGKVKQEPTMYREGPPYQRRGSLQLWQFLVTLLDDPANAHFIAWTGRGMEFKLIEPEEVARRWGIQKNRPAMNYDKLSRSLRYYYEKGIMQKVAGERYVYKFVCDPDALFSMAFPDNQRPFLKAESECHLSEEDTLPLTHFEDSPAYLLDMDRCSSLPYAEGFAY
# Method in brief: as §1
# [12] = target: HSF1 (Homo sapiens, UniProt Q00613 1-529); details: protein: recombinant; tags: N-terminal GST; chain copies: 3; dsDNA, one strand shown
# Chain of HSF1 (Q00613 whole entry): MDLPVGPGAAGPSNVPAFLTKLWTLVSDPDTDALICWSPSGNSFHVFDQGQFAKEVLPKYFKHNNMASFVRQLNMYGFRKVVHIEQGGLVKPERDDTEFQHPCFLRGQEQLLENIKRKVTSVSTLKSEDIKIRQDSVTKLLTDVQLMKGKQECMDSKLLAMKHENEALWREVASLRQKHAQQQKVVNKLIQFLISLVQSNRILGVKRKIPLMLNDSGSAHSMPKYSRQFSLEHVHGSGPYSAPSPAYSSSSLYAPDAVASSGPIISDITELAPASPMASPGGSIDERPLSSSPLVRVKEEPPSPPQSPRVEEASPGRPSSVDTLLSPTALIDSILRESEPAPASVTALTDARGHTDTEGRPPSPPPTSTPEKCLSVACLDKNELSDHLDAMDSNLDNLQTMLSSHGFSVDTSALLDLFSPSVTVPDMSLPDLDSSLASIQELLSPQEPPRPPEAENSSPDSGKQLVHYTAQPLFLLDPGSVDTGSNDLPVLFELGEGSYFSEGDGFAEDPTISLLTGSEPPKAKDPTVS
# Method in brief: as §1
# [13] = target: T8, SPIC (Homo sapiens, UniProt Q8N5J4 1-248); details: protein: recombinant; tags: N-terminal GST; dsDNA, one strand shown
# T8 sequence: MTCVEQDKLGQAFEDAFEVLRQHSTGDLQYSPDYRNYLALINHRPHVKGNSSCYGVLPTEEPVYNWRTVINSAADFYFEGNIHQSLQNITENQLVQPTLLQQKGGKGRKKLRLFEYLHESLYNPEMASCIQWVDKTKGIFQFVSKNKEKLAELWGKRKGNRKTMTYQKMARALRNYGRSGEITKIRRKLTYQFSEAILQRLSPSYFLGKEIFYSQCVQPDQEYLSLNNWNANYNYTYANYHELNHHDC
# Method in brief: as §1
# [14] = target: ELF4 (Homo sapiens, UniProt Q99607 1-663); details: protein: recombinant; tags: N-terminal GST; dsDNA, one strand shown
# Chain of ELF4 (Q99607 whole entry): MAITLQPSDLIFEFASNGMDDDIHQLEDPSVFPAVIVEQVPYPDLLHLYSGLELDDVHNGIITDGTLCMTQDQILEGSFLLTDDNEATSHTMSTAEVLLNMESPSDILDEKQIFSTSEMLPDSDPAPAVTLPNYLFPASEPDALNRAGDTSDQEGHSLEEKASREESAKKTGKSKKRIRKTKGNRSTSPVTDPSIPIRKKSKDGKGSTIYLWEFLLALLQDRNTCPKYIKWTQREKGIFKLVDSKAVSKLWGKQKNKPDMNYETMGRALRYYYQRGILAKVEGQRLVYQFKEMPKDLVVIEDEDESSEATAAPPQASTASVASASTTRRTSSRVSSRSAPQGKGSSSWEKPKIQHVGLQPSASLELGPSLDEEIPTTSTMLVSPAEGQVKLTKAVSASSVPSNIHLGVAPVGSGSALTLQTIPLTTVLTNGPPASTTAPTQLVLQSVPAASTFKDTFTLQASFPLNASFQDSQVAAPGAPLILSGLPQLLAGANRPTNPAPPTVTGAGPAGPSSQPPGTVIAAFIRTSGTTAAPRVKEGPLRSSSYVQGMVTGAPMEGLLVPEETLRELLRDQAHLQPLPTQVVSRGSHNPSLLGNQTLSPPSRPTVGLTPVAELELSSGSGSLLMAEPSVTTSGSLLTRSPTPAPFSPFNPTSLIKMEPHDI
# Method in brief: as §1
# [15] = target: T9, ELK4 (Homo sapiens, UniProt P28324-2 1-405); details: protein: recombinant; tags: N-terminal GST; dsDNA, one strand shown
# T9 sequence: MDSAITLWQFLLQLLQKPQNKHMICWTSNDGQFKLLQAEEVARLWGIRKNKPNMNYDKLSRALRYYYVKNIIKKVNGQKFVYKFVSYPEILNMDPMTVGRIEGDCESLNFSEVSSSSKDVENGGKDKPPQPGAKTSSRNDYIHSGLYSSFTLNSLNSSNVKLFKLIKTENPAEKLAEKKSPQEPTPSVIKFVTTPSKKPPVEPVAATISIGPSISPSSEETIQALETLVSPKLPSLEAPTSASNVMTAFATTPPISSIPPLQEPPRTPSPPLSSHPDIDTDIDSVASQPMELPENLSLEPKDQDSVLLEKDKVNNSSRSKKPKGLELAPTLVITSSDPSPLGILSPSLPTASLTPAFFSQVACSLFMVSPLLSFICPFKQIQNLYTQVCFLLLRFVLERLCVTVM
# Method in brief: as §1
# [16] = target: T10, ETV2 (Homo sapiens, UniProt O00321 1-342); details: protein: recombinant; tags: N-terminal GST; dsDNA, one strand shown
# T10 sequence: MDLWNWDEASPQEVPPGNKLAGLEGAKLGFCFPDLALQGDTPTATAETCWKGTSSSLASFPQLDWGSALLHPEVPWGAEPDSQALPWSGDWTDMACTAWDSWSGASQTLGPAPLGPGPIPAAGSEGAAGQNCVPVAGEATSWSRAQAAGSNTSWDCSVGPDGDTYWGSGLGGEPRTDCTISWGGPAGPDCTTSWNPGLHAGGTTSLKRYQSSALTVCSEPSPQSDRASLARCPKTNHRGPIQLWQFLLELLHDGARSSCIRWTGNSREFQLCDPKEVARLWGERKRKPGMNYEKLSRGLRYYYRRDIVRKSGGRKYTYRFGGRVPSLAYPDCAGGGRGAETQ
# Method in brief: as §1
# [17] = target: T11, ELF3 (Homo sapiens, UniProt P78545 1-371); details: protein: recombinant; tags: N-terminal GST; dsDNA, one strand shown
# T11 sequence: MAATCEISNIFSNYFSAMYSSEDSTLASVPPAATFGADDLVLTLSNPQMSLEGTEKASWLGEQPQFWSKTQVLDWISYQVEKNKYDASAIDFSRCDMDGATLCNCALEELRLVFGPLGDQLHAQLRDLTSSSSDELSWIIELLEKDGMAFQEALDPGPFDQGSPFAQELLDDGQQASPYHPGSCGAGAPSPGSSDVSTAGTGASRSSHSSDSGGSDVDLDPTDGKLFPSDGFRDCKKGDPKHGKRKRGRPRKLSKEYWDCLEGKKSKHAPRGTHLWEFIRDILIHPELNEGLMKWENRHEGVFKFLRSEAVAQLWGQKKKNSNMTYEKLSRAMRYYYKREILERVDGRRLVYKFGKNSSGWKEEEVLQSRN
# Method in brief: as §1
# [18] = target: CRX (Homo sapiens, UniProt O43186 1-299); details: protein: recombinant; tags: N-terminal GST; dsDNA, one strand shown
# Chain of CRX (O43186 whole entry): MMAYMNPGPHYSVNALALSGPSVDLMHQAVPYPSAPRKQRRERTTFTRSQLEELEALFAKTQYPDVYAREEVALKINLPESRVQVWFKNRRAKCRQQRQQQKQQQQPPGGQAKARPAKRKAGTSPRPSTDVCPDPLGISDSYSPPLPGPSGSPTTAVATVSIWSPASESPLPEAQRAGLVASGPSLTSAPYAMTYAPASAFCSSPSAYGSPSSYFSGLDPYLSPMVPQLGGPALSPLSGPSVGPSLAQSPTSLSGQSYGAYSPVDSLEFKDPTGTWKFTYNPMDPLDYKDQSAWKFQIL
# Method in brief: as §1
# [19] = target: ETV1 (Homo sapiens, UniProt P50549 1-477); details: protein: recombinant; tags: N-terminal GST; dsDNA, one strand shown
# Chain of ETV1 (P50549 whole entry): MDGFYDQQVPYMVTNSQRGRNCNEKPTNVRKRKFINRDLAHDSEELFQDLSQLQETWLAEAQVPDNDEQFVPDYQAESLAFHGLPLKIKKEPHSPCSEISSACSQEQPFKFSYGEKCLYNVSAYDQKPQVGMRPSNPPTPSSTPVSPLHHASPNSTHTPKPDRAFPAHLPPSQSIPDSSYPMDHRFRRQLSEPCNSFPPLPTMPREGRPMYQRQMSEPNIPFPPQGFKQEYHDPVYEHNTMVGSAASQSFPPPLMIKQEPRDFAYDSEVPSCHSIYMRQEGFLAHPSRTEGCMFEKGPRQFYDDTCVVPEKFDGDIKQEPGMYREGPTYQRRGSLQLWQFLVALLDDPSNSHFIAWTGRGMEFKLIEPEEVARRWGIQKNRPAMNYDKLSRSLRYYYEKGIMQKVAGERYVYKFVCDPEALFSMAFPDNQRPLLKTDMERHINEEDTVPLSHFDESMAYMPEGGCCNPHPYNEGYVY
# Method in brief: as §1
sequence,measurement,setting,value
CCGATT,binding signal,[1],"1.42 fold enrichment (6-mer frequency, TF over GST control)"
same,binding signal,[2],"1.35 fold enrichment (6-mer frequency, TF over GST control)"
same,binding signal,[3],"1.32 fold enrichment (6-mer frequency, TF over GST control)"
same,binding signal,[4],"1.34 fold enrichment (6-mer frequency, TF over GST control)"
same,binding signal,[5],"1.36 fold enrichment (6-mer frequency, TF over GST control)"
same,binding signal,[6],"1.4 fold enrichment (6-mer frequency, TF over GST control)"
same,binding signal,[7],"1.31 fold enrichment (6-mer frequency, TF over GST control)"
same,binding signal,[8],"1.4 fold enrichment (6-mer frequency, TF over GST control)"
same,binding signal,[9],"1.29 fold enrichment (6-mer frequency, TF over GST control)"
same,binding signal,[10],"1.37 fold enrichment (6-mer frequency, TF over GST control)"
same,binding signal,[11],"1.34 fold enrichment (6-mer frequency, TF over GST control)"
same,binding signal,[12],"1.94 fold enrichment (6-mer frequency, TF over GST control)"
same,binding signal,[13],"1.18 fold enrichment (6-mer frequency, TF over GST control)"
same,binding signal,[14],"1.41 fold enrichment (6-mer frequency, TF over GST control)"
same,binding signal,[15],"1.37 fold enrichment (6-mer frequency, TF over GST control)"
same,binding signal,[16],"1.27 fold enrichment (6-mer frequency, TF over GST control)"
same,binding signal,[17],"1.17 fold enrichment (6-mer frequency, TF over GST control)"
same,binding signal,[18],"2.69 fold enrichment (6-mer frequency, TF over GST control)"
same,binding signal,[19],"1.35 fold enrichment (6-mer frequency, TF over GST control)"
